Screening results (PubChem BioAssay)
PTPN22 inh 2 – inhibitors of human LYP (PTPN22) phosphatase; Q9Y2R2; recombinant LYP catalytic domain, DiFMUP fluorescence; inhibition, % at 2 µM; 96,000 compounds, 0.21% hits;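 active means inhibition at 2 µM at or above a set limit, the screen mean plus 3 SD, cut at about 24% in these data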;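 further: 0% = DMSO with enzyme and 100% = enzyme fully blocked by orthovanadate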
Target sequence (Q9Y2R2 whole entry, looked up, the tested form may be a part): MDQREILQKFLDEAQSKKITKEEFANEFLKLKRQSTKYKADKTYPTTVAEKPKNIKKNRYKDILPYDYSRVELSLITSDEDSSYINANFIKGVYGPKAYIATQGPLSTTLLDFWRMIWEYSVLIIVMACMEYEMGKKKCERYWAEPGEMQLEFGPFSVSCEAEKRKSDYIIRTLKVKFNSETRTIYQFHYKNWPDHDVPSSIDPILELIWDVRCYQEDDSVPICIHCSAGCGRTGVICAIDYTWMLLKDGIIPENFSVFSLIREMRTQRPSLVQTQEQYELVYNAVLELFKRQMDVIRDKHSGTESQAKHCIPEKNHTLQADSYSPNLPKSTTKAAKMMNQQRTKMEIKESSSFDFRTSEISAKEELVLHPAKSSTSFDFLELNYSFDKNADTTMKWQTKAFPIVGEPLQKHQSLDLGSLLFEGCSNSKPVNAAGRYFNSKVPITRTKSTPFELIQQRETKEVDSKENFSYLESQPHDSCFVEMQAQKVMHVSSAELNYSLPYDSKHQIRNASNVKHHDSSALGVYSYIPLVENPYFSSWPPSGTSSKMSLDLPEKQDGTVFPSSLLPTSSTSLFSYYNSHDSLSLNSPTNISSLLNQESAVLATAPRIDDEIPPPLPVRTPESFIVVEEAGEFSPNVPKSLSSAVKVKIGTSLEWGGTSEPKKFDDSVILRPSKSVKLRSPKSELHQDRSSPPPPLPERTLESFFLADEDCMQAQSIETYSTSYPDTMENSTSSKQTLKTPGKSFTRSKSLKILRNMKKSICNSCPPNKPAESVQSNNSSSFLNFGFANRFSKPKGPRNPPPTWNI
EphB4 antag – EphB4-ephrin-B2 interaction antagonism; P54760; EphB4 LBD / TNYL-RAW-Alexa532 peptide, fluorescence polarization; inhibition, % at 7 µM; 97,000 compounds, 0.15% hits; AID 720;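 active means inhibition above the screen-wide mean inhibition plus 3 SD, cut at about 15% in these data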;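 further: 0% = DMSO wells and 100% = excess unlabeled TNYL-RAW peptide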
Plk1 PBD FP – Plk1 (human) PBD binding inhibition. Plk1 PBD phosphopeptide binding, fluorescence polarization. inhibition, %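 (tested at about 20 µM)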. 97,000 compounds, 0.13% hits; in the data active means inhibition above about 34%, passing the limit was not always enough
LYP act – increases human PTPN22 phosphatase activity | Q9Y2R2 | recombinant LYP, DiFMUP fluorescence; 0 = plate median, 100 = signal doubled | activation, % at 2 µM | 96,000 compounds, 0.11% hits;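 active means activation at 2 µM above a set limit, the mean plus 5 SD, cut at about 37% in these data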
PLK1 kinase inh – inhibitors of human PLK1 kinase | 97,000 compounds, 0.53% hits | recombinant PLK1 kinase, TR-FRET peptide phosphorylation | P53350 | inhibition, % at 10 µM;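 active means inhibition of 50% or more in the single-concentration screen; inactive means inhibition below 50%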;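 further: 0% = DMSO max control and 100% = H-89 dihydrochloride min control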
FAK inh – FAK (human) kinase inhibition | Q05397 | biochemical FAK kinase activity assay | inhibition, %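 (tested at 7 µM)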 | 97,000 compounds, 0.84% hits | AID 727;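 further: 0% = DMSO and 100% = reference compound high control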
FAK inh confirm – FAK (human) inhibition confirmed; FAK kinase biochemical inhibition assay; 750 compounds, 28% hits; AID 794; inhibition, % at 7 µM; shares compounds with FAK inh
An asterisk follows results filed as active; . = no result given. A selection: hits, their analogues and other compounds. The true share with any hit is near 1.7%. Unless noted, no stated cut-off is given here; in the data, active means inhibition above about 19%; inactive means the rest.

SMILES	PTPN22 inh 2	EphB4 antag	Plk1 PBD FP	LYP act	PLK1 kinase inh	FAK inh	FAK inh confirm
CCN(CC)CCCOc1nc(C)nc2c1oc1ccccc12	-2	13	-9	0	-3	19*	3
C=C(C)C1CCC(C)=C1COC(=O)Nc1ccccc1 (centres undefined)	6	-1	3	-9	-6	3	.
O=C(Nc1ccccc1N1CCCCC1)c1ccco1	4	5	5	-1	-6	24*	9
COc1ccc(-c2cc(C(=O)NCCN3CCOCC3)c3ccccc3n2)cc1	-4	5	-21	3	8	-3	.
COc1cccc(C(=O)N(Cc2ccc(N(C)C)cc2)C2CCS(=O)(=O)C2)c1 (centres undefined)	-1	-7	-11	-1	-6	0	.
O=[N+]([O-])c1cc(/C=N\Nc2nccs2)ccc1O	40*	-1	-9	-38	-9	91*	72*
CCN1CCc2c(sc(N)c2C#N)C1	6	6	8	-6	6	26*	19*
Cc1cc(C)n2c(SC/C(O)=C(\C#N)c3nc4ccccc4[nH]3)nnc2n1	-2	-8	-16	0	-6	22*	2
O=C(Nc1ccc2c(c1)oc1ccccc12)c1ccc2c(c1)OCO2	-6	0	10	-2	-10	1	.
COc1ccc2c(c1)CCc1c(C(=O)Nc3ccn(Cc4ccc(C)cc4)n3)noc1-2	16	-12	7	-18	-4	26*	-1
COc1ccc(-c2oc3ncn(CCN4CCOCC4)c(=N)c3c2-c2ccc(OC)cc2)cc1	0	6	3	-3	-6	20*	1
CCCCC1C(C#N)=C(C)NC2=C1C(=O)CC(C)(C)C2 (centres undefined)	-5	3	21	6	-10	3	.
Nc1c(N2CCCC2)cc(Cl)c2nonc12	4	0	-41	-3	7	40*	-1
Cc1csc(=Nc2ccc(S(=O)(=O)N3CCOCC3)cc2)n1Cc1ccco1	-4	1	30	4	-12	-6	.
CCOc1ccccc1C(=O)N1CCN=C1SCc1cccnc1	11	1	-18	-10	-10	-2	.
Cc1ccc(NC(=O)CN2C(=O)S/C(=C/c3ccc(-c4cc(C(=O)O)ccc4C)o3)C2=O)cc1C	35*	11	19	-33	11	75*	19
CS(=O)(=O)N(CC(=O)N1CCc2ccccc2C1)Cc1ccccc1	1	1	8	-2	-5	1	.
C[N+]1(C)CCC(=C2c3ccccc3CC(=O)c3sccc32)CC1	6	5	-7	-6	-9	27*	-1
COc1ccc(-c2coc3cc4oc(=O)cc(C)c4cc23)cc1F	-7	2	-24	8	-15	36*	23*
CC(=O)c1ccc(NCC(=O)N2CCN(c3ccccc3)CC2)cc1	12	4	-17	-13	-20	20*	19*
Cc1nc2ccc(C(C(F)(F)F)(C(F)(F)F)C(F)(F)F)cc2[nH]1	15	6	2	-16	-9	-4	.
CC(C)N1C(=O)CC(Nc2ccc(N3CCOCC3)cc2)C1=O (centres undefined)	-3	-9	18	4	1	2	.
COc1cccc(NC2c3ccccc3C(=O)N2Cc2ccco2)c1 (centres undefined)	-2	4	-10	0	1	6	.
O=C(NCCO)c1ccc2nc(-c3ccco3)c(-c3ccco3)nc2c1	7	2	16	-4	35	7	.
c1coc(-c2nnc3sc(Cc4cccs4)nn23)c1	-3	-3	0	0	3	25*	5
SMILES	PTPN22 inh 2	EphB4 antag	Plk1 PBD FP	LYP act	PLK1 kinase inh	FAK inh	FAK inh confirm
CN(C)S(=O)(=O)Oc1ccsc1C(=O)Nc1cccc(Cl)c1	4	3	-5	0	-7	-2	.
c1ccc(CNc2ncnc3sc4c(c23)CCC4)nc1	4	7	-21	0	-10	20*	3
COc1ccc(CCn2c(=S)[nH]c3cc(C(=O)NCc4ccco4)ccc3c2=O)cc1OC	-3	7	-11	0	-12	35*	12
c1ccc(NCc2cccnc2)cc1	9	-2	-27	-6	-12	-1	.
O=C(Nc1ccc(N2CCCC2)cc1)C(c1ccccc1)c1ccccc1	12	2	-22	-12	-9	46*	29*
Cn1ncc(N=Cc2ccccc2)c1C(=O)Nc1cccc(Cl)c1	3	0	-15	-3	-4	2	.
COc1ccc(-c2cc3ccccc3oc2=O)cc1NC(=O)c1ccc(Br)o1	19	-2	-2	-22	-11	65*	59*
Cc1cc2n(c1)CCn1c(C)ccc1-2	-2	4	14	2	5	23*	17
CCOc1ccc(NC(=O)c2cn(-c3ccc(OCC)cc3)c(=O)c3cc(OC)c(OC)cc23)cc1	-8	2	-12	12	-12	4	.
c1cc2ccc3ccc(CN4CCOCC4)c4ccc(c1)c2c34	4	4	-22	-4	-1	41*	41*
CN(C(=O)CSc1nnc(Nc2ccccc2)s1)c1c(N)n(Cc2ccccc2)c(=O)[nH]c1=O	7	7	6	-5	-14	-1	.
Cc1nnc(NCc2ccco2)c2ccccc12	2	-5	11	-1	-6	1	.
COCCNC(=O)C(c1ccc(C)o1)N(C(=O)c1snc(C(N)=O)c1N)c1ccc(C)cc1 (centres undefined)	8	2	25	-10	-8	14	.
CCNC(=O)CSc1ncnc2sccc12	3	4	-9	-2	-5	6	.
COCCNC(=O)C(c1ccc(C)o1)N(C(=O)c1snc(C(N)=O)c1N)c1ccc(C)c(C)c1 (centres undefined)	8	4	-8	-11	-22	23*	9
COc1cccc(C(=O)NC2CC3CCCC(C2)N3CC(=O)Nc2ccc(N(C)C)cc2)c1 (centres undefined)	-15	-5	-7	19	-6	-3	.
Cc1ccc(-c2n[nH]c(=S)n2/N=C/C=C\c2ccccc2[N+](=O)[O-])cc1	18	3	-12	-15	-16	29*	15
CN1CCN(c2nc(C#N)cc(-c3ccccc3)n2)CC1	3	5	-15	3	-7	0	.
O=c1c(O)c(-c2ccc3c(c2)OCO3)oc2ccccc12	-4	-7	9	3	-5	20*	9
N#C/C(=C\c1ccccc1)c1nc2ncccc2[nH]1	11	4	-13	-6	14	-1	.
COC(=O)c1c(C)[nH]c(O)c1C=Nc1ccc(C(C)C)cc1	7	1	-20	-4	-6	29*	10
